Legend:
Assay in all cases: DAPPL (digital affinity profiling via proximity ligation, sequencing); 10 mM Tris-HCl pH 7.5, 50 mM NaCl, 1 mM DTT, 4% glycerol, room temperature, 30 min; GST-TFs on glutathione beads, 16-mer random dsDNA library, 0.1% formaldehyde crosslink after washing; high values mean tight binding
Details in all cases: protein: recombinant; tags: N-terminal GST; dsDNA, one strand shown
FEV = target: T1, FEV (Homo sapiens, UniProt Q99581 1-238)
T1 sequence: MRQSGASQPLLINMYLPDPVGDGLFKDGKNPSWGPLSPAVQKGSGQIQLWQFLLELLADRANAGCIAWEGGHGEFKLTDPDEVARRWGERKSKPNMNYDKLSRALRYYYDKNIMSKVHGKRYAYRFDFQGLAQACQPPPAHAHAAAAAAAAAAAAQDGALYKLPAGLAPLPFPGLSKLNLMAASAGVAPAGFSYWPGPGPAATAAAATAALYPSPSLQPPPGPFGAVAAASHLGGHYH
Outline: (§1)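 GST fusions of human transcription factors were expressed in yeast and captured with glutathione beads. Once given DNA barcodes and pooled alongside a tag-only sample, they were incubated for 30 min at room temperature with 200 nmole of a random double-stranded 16-mer DNA library in Tris/NaCl/DTT/glycerol buffer, then washed, crosslinked (0.1% formaldehyde), proximity-ligated, PCR-amplified and sequenced on an Illumina NextSeq500. The binding signal of each hexamer is its read frequency for a factor divided by its frequency for the tag-only sample.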

ETV5 = ETV5 (Homo sapiens, UniProt P41161 1-510)
Outline: as §1

SPIC = target: T2, SPIC (Homo sapiens, UniProt Q8N5J4 1-248)
T2 sequence: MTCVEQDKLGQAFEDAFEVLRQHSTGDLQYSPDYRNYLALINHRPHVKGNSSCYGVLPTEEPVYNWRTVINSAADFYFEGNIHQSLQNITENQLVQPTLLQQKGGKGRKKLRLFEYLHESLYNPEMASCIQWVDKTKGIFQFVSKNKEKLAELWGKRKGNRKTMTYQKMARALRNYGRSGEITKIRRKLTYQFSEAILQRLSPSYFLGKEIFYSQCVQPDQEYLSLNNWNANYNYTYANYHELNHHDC
Outline: as §1

ELF4 = ELF4 (Homo sapiens, UniProt Q99607 1-663)
Outline: as §1

ELK4 = target: T3, ELK4 (Homo sapiens, UniProt P28324-2 1-405)
T3 sequence: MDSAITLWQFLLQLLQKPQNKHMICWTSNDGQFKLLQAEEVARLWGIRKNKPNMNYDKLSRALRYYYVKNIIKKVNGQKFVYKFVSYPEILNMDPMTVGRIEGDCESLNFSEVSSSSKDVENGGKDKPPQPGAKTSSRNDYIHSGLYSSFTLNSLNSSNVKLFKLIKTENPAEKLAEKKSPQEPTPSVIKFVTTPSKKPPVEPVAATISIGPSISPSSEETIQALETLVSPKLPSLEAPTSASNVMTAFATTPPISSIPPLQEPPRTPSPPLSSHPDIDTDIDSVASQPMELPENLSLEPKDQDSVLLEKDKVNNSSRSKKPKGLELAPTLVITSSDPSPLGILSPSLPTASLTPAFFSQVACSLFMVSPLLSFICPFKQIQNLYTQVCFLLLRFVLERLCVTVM
Outline: as §1

ETV2 = target: T4, ETV2 (Homo sapiens, UniProt O00321 1-342)
T4 sequence: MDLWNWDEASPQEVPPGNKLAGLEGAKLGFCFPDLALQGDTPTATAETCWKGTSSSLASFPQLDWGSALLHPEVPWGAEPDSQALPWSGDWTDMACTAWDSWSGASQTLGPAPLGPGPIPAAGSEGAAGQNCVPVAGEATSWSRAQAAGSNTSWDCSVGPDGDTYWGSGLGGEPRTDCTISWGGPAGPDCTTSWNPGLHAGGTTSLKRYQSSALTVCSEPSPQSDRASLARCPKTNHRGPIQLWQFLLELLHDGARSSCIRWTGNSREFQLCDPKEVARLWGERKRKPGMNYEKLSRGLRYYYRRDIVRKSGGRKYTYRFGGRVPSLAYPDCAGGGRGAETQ
Outline: as §1

ELF3 = target: T5, ELF3 (Homo sapiens, UniProt P78545 1-371)
T5 sequence: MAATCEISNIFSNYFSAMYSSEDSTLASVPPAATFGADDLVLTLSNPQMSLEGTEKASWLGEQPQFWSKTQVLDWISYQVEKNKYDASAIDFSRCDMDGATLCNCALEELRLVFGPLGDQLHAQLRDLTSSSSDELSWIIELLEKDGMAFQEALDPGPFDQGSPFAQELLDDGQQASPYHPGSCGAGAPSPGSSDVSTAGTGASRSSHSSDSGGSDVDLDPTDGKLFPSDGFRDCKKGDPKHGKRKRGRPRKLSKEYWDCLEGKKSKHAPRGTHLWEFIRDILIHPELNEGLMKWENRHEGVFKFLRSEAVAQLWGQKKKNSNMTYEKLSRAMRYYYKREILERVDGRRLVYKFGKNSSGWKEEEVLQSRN
Outline: as §1

ETV1 = ETV1 (Homo sapiens, UniProt P50549 1-477)
Outline: as §1

ERF = target: T6, ERF (Homo sapiens, UniProt P50548 1-548)
T6 sequence: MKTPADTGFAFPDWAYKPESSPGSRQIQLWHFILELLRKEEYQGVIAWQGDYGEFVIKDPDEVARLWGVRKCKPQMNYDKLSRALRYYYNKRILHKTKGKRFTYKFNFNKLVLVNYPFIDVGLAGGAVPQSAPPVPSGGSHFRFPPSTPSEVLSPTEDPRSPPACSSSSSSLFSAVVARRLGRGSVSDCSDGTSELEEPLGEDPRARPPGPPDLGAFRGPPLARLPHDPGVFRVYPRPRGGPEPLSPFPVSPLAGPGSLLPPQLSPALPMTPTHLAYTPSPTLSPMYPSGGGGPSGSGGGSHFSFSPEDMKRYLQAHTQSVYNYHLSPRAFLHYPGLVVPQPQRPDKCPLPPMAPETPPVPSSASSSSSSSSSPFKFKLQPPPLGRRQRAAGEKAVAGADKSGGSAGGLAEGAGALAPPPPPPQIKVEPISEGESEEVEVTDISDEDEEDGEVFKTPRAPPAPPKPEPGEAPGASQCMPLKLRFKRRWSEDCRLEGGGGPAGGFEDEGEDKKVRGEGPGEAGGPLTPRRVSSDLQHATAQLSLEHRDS
Outline: as §1

ETV3L = target: T7, ETV3L (Homo sapiens, UniProt Q6ZN32 1-361)
T7 sequence: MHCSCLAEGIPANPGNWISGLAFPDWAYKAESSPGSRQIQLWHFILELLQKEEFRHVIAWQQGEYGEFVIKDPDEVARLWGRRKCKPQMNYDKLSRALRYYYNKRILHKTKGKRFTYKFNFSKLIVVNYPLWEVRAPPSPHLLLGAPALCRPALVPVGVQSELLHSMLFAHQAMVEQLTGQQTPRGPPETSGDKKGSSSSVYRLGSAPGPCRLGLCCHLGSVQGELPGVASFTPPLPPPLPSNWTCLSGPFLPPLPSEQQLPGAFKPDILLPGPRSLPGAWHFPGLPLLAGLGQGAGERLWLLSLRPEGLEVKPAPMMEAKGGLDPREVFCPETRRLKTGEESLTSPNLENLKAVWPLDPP
Outline: as §1

ETS2 = target: T8, ETS2 (Homo sapiens, UniProt P15036 1-469)
T8 sequence: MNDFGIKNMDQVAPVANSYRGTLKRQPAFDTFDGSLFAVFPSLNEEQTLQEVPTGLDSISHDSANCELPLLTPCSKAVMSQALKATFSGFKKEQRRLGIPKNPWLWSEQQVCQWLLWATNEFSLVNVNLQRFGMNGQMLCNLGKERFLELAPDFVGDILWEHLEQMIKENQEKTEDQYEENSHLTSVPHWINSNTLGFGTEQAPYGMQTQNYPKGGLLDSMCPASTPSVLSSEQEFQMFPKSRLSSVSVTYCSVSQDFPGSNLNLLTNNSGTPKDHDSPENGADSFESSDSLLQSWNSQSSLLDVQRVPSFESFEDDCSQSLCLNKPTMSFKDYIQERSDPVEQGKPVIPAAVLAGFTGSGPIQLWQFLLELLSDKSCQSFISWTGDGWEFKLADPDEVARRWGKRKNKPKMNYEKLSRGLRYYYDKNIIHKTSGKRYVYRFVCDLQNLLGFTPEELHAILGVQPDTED
Outline: as §1

SPDEF = target: T9, SPDEF (Homo sapiens, UniProt O95238 1-335)
T9 sequence: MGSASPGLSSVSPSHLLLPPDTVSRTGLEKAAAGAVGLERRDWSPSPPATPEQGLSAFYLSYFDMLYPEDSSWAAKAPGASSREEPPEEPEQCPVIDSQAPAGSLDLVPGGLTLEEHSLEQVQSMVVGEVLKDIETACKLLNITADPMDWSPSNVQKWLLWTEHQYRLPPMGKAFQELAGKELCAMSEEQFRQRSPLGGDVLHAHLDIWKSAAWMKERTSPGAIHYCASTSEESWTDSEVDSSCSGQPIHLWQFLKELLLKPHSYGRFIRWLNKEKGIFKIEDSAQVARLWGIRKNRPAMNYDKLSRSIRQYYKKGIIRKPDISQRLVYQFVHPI
Outline: as §1

ETV7 = target: T10, ETV7 (Homo sapiens, UniProt Q9Y603 1-341)
T10 sequence: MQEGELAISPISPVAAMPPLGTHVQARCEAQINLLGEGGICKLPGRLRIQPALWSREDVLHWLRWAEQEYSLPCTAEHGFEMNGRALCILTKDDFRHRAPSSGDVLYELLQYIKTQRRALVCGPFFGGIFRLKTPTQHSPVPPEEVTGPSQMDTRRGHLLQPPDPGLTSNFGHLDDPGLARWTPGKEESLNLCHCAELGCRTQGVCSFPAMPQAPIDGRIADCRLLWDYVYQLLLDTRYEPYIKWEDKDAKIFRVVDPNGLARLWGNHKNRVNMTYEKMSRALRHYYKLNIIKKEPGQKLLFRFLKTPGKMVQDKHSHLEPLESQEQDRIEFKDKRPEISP
Outline: as §1

ELF5 = target: T11, ELF5 (Homo sapiens, UniProt Q9UKW6-2 1-255)
T11 sequence: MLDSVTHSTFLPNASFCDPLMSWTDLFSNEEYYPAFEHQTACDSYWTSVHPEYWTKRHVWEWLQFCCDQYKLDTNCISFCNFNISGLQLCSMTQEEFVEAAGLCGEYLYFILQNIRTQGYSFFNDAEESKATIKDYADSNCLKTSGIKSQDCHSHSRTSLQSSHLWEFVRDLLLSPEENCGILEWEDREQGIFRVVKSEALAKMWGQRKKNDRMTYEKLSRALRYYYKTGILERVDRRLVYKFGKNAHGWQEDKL
Outline: as §1

ETV3 = target: T12, ETV3 (Homo sapiens, UniProt P41162-2 1-143)
T12 sequence: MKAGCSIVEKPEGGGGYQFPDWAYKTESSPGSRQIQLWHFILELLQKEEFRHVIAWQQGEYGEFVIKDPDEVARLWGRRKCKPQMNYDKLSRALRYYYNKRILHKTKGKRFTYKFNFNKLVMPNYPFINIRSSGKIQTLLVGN
Outline: as §1

ETV6 = ETV6 (Homo sapiens, UniProt P41212 1-452)
Outline: as §1

Sequence of ETV1 (P50549 whole entry): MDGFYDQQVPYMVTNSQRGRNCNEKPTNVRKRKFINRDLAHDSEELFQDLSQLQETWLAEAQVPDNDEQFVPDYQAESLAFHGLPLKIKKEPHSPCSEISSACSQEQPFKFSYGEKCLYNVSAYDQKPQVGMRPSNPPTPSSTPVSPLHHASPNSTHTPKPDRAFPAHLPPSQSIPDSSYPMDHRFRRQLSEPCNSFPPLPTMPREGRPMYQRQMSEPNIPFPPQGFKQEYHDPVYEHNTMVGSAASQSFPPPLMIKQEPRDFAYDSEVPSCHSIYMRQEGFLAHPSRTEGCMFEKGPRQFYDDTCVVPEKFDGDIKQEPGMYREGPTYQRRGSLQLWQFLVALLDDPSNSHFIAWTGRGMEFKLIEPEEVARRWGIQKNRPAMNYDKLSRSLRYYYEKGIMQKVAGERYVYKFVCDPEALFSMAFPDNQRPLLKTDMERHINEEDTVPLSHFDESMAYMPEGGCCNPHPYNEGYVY
Sequence of ETV6 (P41212 whole entry): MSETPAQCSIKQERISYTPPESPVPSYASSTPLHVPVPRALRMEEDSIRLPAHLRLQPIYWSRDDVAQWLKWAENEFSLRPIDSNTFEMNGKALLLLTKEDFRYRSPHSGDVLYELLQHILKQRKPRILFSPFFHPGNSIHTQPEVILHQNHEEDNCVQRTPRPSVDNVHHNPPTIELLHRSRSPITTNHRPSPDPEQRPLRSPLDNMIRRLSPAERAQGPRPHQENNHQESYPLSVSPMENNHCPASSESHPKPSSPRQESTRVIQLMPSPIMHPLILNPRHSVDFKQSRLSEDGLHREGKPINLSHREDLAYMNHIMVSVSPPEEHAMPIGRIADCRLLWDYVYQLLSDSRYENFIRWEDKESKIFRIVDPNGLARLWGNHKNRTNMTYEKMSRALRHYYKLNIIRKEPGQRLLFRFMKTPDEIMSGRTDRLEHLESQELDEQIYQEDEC
Sequence of ETV5 (P41161 whole entry): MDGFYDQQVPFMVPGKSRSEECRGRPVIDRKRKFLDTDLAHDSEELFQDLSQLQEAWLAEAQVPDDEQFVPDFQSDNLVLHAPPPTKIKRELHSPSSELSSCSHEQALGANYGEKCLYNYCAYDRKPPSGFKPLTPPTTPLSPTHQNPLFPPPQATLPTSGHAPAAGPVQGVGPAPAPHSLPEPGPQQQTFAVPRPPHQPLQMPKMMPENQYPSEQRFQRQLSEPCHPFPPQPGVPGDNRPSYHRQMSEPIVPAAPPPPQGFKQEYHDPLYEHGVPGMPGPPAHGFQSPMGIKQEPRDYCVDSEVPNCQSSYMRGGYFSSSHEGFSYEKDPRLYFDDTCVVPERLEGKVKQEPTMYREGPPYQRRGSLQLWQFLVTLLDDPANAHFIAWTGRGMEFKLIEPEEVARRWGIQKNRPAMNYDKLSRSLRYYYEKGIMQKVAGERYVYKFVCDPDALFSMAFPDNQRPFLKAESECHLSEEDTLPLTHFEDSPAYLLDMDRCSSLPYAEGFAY
Sequence of ELF4 (Q99607 whole entry): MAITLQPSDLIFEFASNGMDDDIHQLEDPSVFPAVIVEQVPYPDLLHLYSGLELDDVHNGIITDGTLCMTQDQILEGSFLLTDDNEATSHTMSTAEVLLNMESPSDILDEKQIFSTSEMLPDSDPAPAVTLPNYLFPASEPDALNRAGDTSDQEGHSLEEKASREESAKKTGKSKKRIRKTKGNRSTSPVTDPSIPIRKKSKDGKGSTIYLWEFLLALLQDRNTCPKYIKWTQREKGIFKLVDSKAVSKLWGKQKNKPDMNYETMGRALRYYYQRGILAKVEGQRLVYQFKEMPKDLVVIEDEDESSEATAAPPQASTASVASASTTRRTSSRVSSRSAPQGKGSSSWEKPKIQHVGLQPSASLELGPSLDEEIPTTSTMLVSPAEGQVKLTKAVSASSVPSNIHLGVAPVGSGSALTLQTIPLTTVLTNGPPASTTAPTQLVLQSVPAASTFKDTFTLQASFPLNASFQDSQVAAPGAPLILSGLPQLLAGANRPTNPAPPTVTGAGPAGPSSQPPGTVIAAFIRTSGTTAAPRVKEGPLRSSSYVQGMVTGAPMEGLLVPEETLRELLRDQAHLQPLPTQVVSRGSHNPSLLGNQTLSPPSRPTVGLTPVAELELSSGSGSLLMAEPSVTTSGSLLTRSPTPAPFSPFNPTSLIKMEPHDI

Sequence | binding signal (FEV) | binding signal (ETV5) | binding signal (SPIC) | binding signal (ELF4) | binding signal (ELK4) | binding signal (ETV2) | binding signal (ELF3) | binding signal (ETV1) | binding signal (ERF) | binding signal (ETV3L) | binding signal (ETS2) | binding signal (SPDEF) | binding signal (ETV7) | binding signal (ELF5) | binding signal (ETV3) | binding signal (ETV6)
GTACCT | 1.14 fold enrichment (6-mer frequency, TF over GST control) | 1.26 fold enrichment (6-mer frequency, TF over GST control) | 1.44 fold enrichment (6-mer frequency, TF over GST control) | 1.23 fold enrichment (6-mer frequency, TF over GST control) | 1.25 fold enrichment (6-mer frequency, TF over GST control) | 1.32 fold enrichment (6-mer frequency, TF over GST control) | 1.57 fold enrichment (6-mer frequency, TF over GST control) | 1.27 fold enrichment (6-mer frequency, TF over GST control) | 1.19 fold enrichment (6-mer frequency, TF over GST control) | 1.19 fold enrichment (6-mer frequency, TF over GST control) | 1.21 fold enrichment (6-mer frequency, TF over GST control) | 1.27 fold enrichment (6-mer frequency, TF over GST control) | 1.2 fold enrichment (6-mer frequency, TF over GST control) | 1.31 fold enrichment (6-mer frequency, TF over GST control) | 1.14 fold enrichment (6-mer frequency, TF over GST control) | 1.19 fold enrichment (6-mer frequency, TF over GST control)
GAAGCG | 1.37 fold enrichment (6-mer frequency, TF over GST control) | 1.33 fold enrichment (6-mer frequency, TF over GST control) | 1.27 fold enrichment (6-mer frequency, TF over GST control) | 1.2 fold enrichment (6-mer frequency, TF over GST control) | 1.2 fold enrichment (6-mer frequency, TF over GST control) | 1.19 fold enrichment (6-mer frequency, TF over GST control) | 1.22 fold enrichment (6-mer frequency, TF over GST control) | 1.38 fold enrichment (6-mer frequency, TF over GST control) | 1.29 fold enrichment (6-mer frequency, TF over GST control) | 1.32 fold enrichment (6-mer frequency, TF over GST control) | 1.33 fold enrichment (6-mer frequency, TF over GST control) | 1.29 fold enrichment (6-mer frequency, TF over GST control) | 1.36 fold enrichment (6-mer frequency, TF over GST control) | 1.35 fold enrichment (6-mer frequency, TF over GST control) | 1.36 fold enrichment (6-mer frequency, TF over GST control) | 1.43 fold enrichment (6-mer frequency, TF over GST control)

Reference: article PMC7862700, “An all-to-all approach to the identification of sequence-specific readers for epigenetic DNA modifications on cytosine”
